Results reported in the supplement of paper PMC10849652.
About 7,900 targets were measured; listed, in parts, are those with a hit and a random draw of the rest. About 0.6% of all pairs of compound and target were hits. Unmarked numbers belong to inactive results.

Experiments:
Experiment in all cases: log2 fold change, soluble protein after heating vs DMSO (PISA); higher = thermal stabilisation; K562 cells, 10 uM, 30 min; active = over 0.2 and 3.5 SD of the protein, either way, in both replicates (recomputed)
[1] = compound: C#Cc1cccc(Nc2ncnc3cc(OCCOC)c(OCCOC)cc23)c1 [erlotinib]
Outline: (§1)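 K562 cells at 2×10^6 cells/mL were exposed to 10 μM compound for 30 min, then aliquots were heated for 3 min across 48°C-58°C, pooled, and extracted in PBS containing 0.5% NP-40 at 4°C. The supernatant after 21,000xg for 90 min was taken as soluble protein and measured by TMTpro 16plex LC-MS/MS with channel sums equalised. Thermal stability is reported relative to control samples, with values from duplicates. Fold changes are given on a log2 scale.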

[2] = compound: C/C(=N\NC(=O)C1=CC(=CC=C1)S(=O)(=O)N2CCOCC2)/C3=C(C=CC(=C3)Cl)O
Outline: as §1

[3] = compound: C1=CC(=C(C=C1Cl)C2=NC3=NC=CN=C3C(=N2)NC4=CC=NC=C4)F
Outline: as §1

[4] = compound: C1=CC(=CC=C1C2=NC3=C(N2)C=C(C=C3)C(=O)N)OC4=CC=C(C=C4)Cl
Outline: as §1

[5] = compound: C1=CC2=C(C=CC(=C2)/C=C\3/C(=O)NC(=NCC4=CC=CS4)S3)N=C1
Outline: as §1

[6] = compound: C1=CC2=NC=CN=C2C=C1/C=C/3\C(=O)NC(=O)S3
Outline: as §1

[7] = compound: C1=CC=C(C=C1)C2=NC(=C(N2)C3=CC=NC=C3)C4=CC(=C(C=C4)Cl)O
Outline: as §1

[8] = compound: C1=CC=C2C(=C1)C3=NNC4=CC=CC(=C43)C2=O
Outline: as §1

[9] = compound: C1CCN(C1)C(=O)NC2=CC=CC(=C2)NC3=NC=C(C(=N3)NCCC4=CN=CN4)Br
Outline: as §1

[10] = compound: C1CN(CCC1(CC2=CC=C(C=C2)Cl)N)C3=NC=NC4=C3C=CN4
Outline: as §1

[11] = compound: C1COCCN1CCN2C3=CC=CC=C3N=C2NC(=O)C4=CC(=CC=C4)[N+](=O)[O-] [IRAK-1-4 Inhibitor I]
Outline: as §1

[12] = compound: C=CC(=O)N1CCC[C@@H](n2nc(-c3ccc(Oc4ccccc4)cc3)c3c(N)ncnc32)C1 [ibrutinib]
Outline: as §1

[13] = compound: CC(=O)c1cnc2ccc(-c3cc(Cl)c(O)c(Cl)c3)nc2c1N[C@H]1CC[C@H](CN(C)C)CC1
Outline: as §1

[14] = compound: CC(C)(C)Cn1c(N)nc2ccc(-c3[nH]c(C(C)(C)C)nc3-c3ccc(F)cc3)nc21 [ralimetinib]
Outline: as §1

[15] = compound: CC(C)(O)CC(=O)NCCn1ccc2ncnc(Nc3ccc(Oc4cccc(C(F)(F)F)c4)c(Cl)c3)c21
Outline: as §1

[16] = compound: CC(C)C1=C2N=C(C=C(N2N=C1)NCC3=CC=CC=C3)NCCCCCCN
Outline: as §1

[17] = compound: CC(C)C[C@@H](C=O)NC(=O)[C@H](CC(C)C)NC(=O)[C@H](CC(C)C)NC(=O)OCc1ccccc1
Outline: as §1

[18] = compound: CC(C)N(C[C@H]1O[C@@H](n2cnc3c(N)ncnc32)[C@H](O)[C@@H]1O)[C@H]1C[C@@H](CCc2nc3cc(C(C)(C)C)ccc3[nH]2)C1 [pinometostat]
Outline: as §1

[19] = compound: CC1=C(C(CC(=O)N1)C2=CC=C(C=C2)C(F)(F)F)C(=O)NC3=C(C=C4C(=C3)C=NN4)F
Outline: as §1

[20] = compound: CC1=C(C2=C(C=C1)C(=O)C3=CC=CC=C3N2CCCN)C
Outline: as §1

Chain of UniProt Q9BUB5 (Q9BUB5 whole entry, looked up): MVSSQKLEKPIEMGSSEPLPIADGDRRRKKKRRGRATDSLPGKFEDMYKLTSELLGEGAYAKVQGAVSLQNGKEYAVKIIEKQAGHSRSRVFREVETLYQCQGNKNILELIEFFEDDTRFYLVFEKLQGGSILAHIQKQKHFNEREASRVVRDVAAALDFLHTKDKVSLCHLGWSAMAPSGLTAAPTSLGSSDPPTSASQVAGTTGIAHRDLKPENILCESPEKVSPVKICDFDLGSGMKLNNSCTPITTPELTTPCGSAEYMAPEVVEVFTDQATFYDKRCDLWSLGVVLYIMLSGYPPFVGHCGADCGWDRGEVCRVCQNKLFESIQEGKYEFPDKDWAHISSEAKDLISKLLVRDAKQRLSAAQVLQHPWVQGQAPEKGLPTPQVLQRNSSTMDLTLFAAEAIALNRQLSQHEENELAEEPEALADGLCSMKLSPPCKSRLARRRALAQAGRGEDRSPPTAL
Chain of UniProt O43809 (O43809 whole entry, looked up): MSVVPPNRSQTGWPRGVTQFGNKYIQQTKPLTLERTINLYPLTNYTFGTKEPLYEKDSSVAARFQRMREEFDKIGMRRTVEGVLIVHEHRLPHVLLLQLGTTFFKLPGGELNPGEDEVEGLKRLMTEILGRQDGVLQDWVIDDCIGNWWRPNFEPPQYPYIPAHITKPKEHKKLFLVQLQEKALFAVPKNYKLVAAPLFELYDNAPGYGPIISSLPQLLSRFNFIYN
Chain of UniProt Q13952 (Q13952 whole entry, looked up): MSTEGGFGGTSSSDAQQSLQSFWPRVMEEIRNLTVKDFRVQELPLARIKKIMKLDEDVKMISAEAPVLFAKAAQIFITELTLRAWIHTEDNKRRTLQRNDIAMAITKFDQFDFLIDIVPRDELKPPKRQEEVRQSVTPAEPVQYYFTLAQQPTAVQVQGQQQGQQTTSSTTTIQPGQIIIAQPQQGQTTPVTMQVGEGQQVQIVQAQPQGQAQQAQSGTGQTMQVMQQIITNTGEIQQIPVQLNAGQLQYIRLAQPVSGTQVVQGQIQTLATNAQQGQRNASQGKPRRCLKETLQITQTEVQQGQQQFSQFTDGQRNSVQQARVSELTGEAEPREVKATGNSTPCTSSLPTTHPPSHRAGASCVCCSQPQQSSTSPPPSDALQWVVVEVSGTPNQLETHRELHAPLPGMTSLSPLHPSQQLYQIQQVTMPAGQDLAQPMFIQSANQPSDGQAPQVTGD
Chain of UniProt Q8NBF2 (Q8NBF2 whole entry, looked up): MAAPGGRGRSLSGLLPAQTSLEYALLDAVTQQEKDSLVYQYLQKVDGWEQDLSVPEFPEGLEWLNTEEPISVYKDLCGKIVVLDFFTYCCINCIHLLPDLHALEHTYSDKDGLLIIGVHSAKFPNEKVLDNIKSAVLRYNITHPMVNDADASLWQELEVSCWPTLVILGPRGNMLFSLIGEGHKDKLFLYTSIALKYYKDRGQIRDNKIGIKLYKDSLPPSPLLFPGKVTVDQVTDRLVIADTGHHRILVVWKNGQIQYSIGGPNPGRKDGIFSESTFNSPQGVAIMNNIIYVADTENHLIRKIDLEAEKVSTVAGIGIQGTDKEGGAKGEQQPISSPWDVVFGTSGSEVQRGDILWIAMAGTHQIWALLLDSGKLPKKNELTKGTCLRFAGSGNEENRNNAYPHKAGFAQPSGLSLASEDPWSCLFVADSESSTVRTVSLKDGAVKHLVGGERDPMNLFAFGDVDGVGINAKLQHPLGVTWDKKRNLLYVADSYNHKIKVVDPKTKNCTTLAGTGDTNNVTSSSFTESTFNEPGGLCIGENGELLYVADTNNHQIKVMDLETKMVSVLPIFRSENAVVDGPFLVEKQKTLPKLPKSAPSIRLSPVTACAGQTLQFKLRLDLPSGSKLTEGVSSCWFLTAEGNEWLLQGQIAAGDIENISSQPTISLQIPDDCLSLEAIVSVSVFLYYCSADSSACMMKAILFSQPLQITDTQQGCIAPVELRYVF
Chain of UniProt P52701 (P52701 whole entry, looked up): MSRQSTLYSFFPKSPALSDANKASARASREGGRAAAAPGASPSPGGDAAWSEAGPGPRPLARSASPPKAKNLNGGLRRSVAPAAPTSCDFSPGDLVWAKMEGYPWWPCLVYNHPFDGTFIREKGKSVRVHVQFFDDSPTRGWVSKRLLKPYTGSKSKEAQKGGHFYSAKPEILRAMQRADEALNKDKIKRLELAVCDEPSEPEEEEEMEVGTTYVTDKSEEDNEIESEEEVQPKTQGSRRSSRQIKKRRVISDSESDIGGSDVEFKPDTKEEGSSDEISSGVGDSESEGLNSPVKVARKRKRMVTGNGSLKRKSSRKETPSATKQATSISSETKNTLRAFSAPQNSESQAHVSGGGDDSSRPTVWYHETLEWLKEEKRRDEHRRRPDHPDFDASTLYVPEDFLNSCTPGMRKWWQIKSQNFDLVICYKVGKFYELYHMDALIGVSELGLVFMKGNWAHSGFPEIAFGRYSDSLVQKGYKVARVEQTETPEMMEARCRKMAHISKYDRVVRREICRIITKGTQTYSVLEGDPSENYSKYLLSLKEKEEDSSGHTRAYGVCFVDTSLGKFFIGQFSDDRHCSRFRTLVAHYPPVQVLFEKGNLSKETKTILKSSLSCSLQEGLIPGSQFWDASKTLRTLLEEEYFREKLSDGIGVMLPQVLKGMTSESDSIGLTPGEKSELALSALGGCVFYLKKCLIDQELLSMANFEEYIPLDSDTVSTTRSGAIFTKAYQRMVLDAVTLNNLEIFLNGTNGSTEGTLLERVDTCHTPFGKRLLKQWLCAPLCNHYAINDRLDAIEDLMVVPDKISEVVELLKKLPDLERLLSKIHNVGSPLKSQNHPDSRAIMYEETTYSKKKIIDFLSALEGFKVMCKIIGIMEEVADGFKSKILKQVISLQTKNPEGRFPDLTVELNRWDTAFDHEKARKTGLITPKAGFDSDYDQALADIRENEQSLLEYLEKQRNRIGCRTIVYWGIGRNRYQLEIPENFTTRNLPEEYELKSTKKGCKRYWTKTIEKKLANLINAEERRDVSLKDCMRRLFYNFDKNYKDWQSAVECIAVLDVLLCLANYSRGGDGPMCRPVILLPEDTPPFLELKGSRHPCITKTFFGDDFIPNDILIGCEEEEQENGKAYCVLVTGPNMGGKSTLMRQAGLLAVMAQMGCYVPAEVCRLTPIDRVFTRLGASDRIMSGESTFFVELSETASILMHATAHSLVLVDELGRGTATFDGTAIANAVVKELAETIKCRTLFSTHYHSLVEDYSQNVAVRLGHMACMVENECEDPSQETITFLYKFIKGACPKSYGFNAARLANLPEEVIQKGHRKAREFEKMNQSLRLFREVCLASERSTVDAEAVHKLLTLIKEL

Target | log2 fold change [1] | log2 fold change [2] | log2 fold change [3] | log2 fold change [4] | log2 fold change [5] | log2 fold change [6] | log2 fold change [7] | log2 fold change [8] | log2 fold change [9] | log2 fold change [10] | log2 fold change [11] | log2 fold change [12] | log2 fold change [13] | log2 fold change [14] | log2 fold change [15] | log2 fold change [16] | log2 fold change [17] | log2 fold change [18] | log2 fold change [19] | log2 fold change [20]
MKNK1 (UniProt Q9BUB5) | 0.305 (active) | 0.09 | -0.05 | 0 | 0.011 | 0.081 | -0.028 | 0.001 | -0.051 | -0.066 | -0.078 | -0.034 | 0.059 | 0.117 | -0.032 | -0.065 | 0.168 | -0.019 | -0.018 | 0.057
NFYC (UniProt Q13952) | 0.014 | 0.004 | 0.016 | -0.006 | 0.059 | 0.007 | 0.007 | 0.01 | -0.034 | -0.042 | -0.023 | -0.042 | -0.023 | -0.09 | -0.046 | 0.019 | -0.061 | -0.087 | 0.046 | 0.332 (active)
NHLRC2 (UniProt Q8NBF2) | 0.035 | 0 | -0.059 | 0.057 | 0.065 | -0.074 | -0.114 | 0.042 | 0.051 | 0.001 | 0.039 | 0.07 | -0.02 | -0.122 | -0.026 | -0.124 | 0.143 | 0.013 | 0.004 | 0.023
NUDT21 (UniProt O43809) | -0.02 | 0.07 | -0.127 | 0.047 | -0.035 | -0.015 | -0.026 | 0.008 | 0.003 | -0.089 | -0.057 | 0.014 | -0.33 (active) | -0.022 | 0.077 | 0.066 | 0.034 | -0.022 | -0.005 | 0.246 (active)
MSH6 (UniProt P52701) | 0.286 | 0.224 | 0.096 | 0.002 | 0.167 | 0 | 0.102 | 0.137 | -0.095 | -0.143 | -0.18 | -0.088 | -0.121 | -0.024 | -0.299 | -0.544 | 0.039 | -0.005 | 0.053 | 0.884 (active)
